ELG1 DNA repair: inhibitors of ELG1-dependent DNA repair in HEK293T cells. AID 504467. actives 2.3% (n = 330,000). Potency, µM (highest dose often 46.1 µM), actives largely listed as inhibitors. HEK293T ELG1-luciferase reporter, luminescence, 16 h; DNA damage induced by 5-fluorouridine; further: nearly all actives have a fitted effect of over 55% in size
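Step one: seed 2,000 cells per well. Step two: pin-transfer compound or DMSO alongside 5-fluorouridine. Step three: incubate 16 hr, 37 °C, 5% CO2. Step four: add ONE-Glo, wait 30 min, read luminescence.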
BRCA1 expr act: activators of BRCA1 expression. MCF7-BRCA1-FFLuc reporter, luminescence, 48 h; response scale: scaled: vehicle 0%, 10 µM genistein 100%. Potency, µM (titrated, usually from 46.1 µM), most hits filed as activators. actives 1.1% (n = 380,000); further: nearly all actives have a fitted effect of over 80% in size
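Compounds are tested at multiple concentrations on MCF7 BRCA1-luciferase reporter cells seeded at 2000 per well; after 48 h, a single luminescence end-point is taken and curves fitted to the normalized data.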
VP16 counter: inhibits Gal4-VP16 luciferase reporter, ROR gamma counter-screen. Drosophila S2 Gal4-VP16 UAS-luciferase, luminescence, 20 h. Potency, µM (top dose mostly 53.6 µM), usual class: inhibitors. actives 3.5% (n = 310,000). AID 2546;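 further: Gal4-VP16 expression switched on by copper sulfate through the metallothionein promoter; nearly all actives have a fitted effect of over 50% in size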
p53 reactivation: restores transcriptional activity of mutant p53; H1299 p53-A138V BP100-luciferase reporter, luminescence, 24 h; Potency, µM (series often up to 92.2 µM), most hits filed as activators; actives 0.063% (n = 320,000); AID 504706; further: nearly all actives have a fitted effect of over 45% in size
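H1299 (p53-null), stable ts p53-A138V + BP100-Luc; 1000 cells/well, Opti-MEM/10% FBS; cpd 4 pt, 1:5; 24 h, 37 deg C, 5% CO2; detection reagent 10 min RT; luminescence.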
RORg inh: inhibitors of mouse ROR gamma transcriptional activity | P51450 | Drosophila S2 Gal4-RORgamma UAS-luciferase reporter, 20 h | Potency, µM (titrated, usually from 53.6 µM), most hits filed as inhibitors | actives 5.4% (n = 310,000); further: nearly all actives have a fitted effect of over 60% in size
Target sequence (P51450 whole entry, looked up, the tested form may be a part): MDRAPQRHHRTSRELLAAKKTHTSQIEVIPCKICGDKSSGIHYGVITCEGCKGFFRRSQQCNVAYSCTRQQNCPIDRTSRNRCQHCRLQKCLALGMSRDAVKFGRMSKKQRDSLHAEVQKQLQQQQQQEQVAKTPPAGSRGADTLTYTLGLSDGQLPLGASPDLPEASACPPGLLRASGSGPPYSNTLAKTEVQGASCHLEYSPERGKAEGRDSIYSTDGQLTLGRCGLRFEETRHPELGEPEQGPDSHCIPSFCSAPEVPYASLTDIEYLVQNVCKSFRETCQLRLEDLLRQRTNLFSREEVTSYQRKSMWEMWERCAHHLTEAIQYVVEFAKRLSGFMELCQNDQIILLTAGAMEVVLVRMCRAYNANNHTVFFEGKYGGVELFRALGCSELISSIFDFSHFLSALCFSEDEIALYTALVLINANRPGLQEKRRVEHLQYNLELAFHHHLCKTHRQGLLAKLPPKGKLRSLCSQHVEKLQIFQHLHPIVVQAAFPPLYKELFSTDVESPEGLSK
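Stably transfected Drosophila Schneider cells are the test system, with ROR gamma fused to Gal4 and luciferase under UAS control; luminescence is read after 20 hr of 700 uM copper sulfate induction at ambient temperature.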
Giardia killer: Giardia lamblia killing. actives 0.15% (n = 340,000). Giardia lamblia trophozoite viability. AID 540267. activity change, % at 7.66 µM, hits read low; in the data active means activity change below about -80%; inconclusive means between about -30% and that limit;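 further: parasites exposed to compound for two days anaerobically before the ATP read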
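ATP-content bioluminescence gauges trophozoite survival. Cells (100/well) receive compound and incubate anaerobically for 48 hrs at 37 deg C; detection reagent follows for 15-30 min at room temperature.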
Each line names hits and unclear results; the compound was inactive in the other large screens. Most compounds without a hit are left out; they make up all but 7.6% or so of the library. Unless noted, the call rests on the fitted dose curve; in most records, active means well fitted curve in the direction sought with a large enough effect; inconclusive means small, poorly fitted or top-dose-only effect, or another doubt; inactive means no such curve, though single readings can be large; an effect the other way counts as inactive or inconclusive.

Cc1noc(NS(=O)(=O)c2ccc(NC(=O)Cc3ccc([N+](=O)[O-])cc3)cc2)c1C	none
COc1ccccc1Nc1ccc(S(=O)(=O)N2CCCCC2)cc1[N+](=O)[O-]	none
C=CCn1c(-c2ccc(OC)c(OC)c2)n[nH]c1=S	VP16 counter inconclusive, RORg inh 3.16µM
NC(N)=Nc1nc2ccccc2o1	none
COc1cc(CNCc2ccccn2)ccc1OCc1ccc(Cl)cc1Cl	RORg inh 11µM
Cn1c(O)c(N=NC(=O)c2cc(-c3cccs3)nc3ccccc23)c2ccccc21	ELG1 DNA repair 15µM, RORg inh inconclusive
Nc1c(Cl)cc(-c2cn(CCC(=O)O)c(-c3ccc(Cl)nc3)n2)cc1Cl	none (no result: VP16 counter, RORg inh)
Fc1ccc(-n2cc(-c3ccccc3)c3c(NN4CCOCC4)ncnc32)cc1	ELG1 DNA repair inconclusive, VP16 counter 10µM, RORg inh 13µM
COc1ccc(C(=O)CC(Nc2ccc([N+](=O)[O-])cc2)c2ccc(OC)cc2)cc1 (stereo not drawn)	none
Cc1nn2c(NCC(C)C)c3c(nc2c1-c1ccccc1)CCC3	RORg inh inconclusive
Cc1sc(NC(=O)c2ccco2)c(CN2CCC(C)CC2)c1C	none
CCC(C)(C)c1nnc(NC(=O)c2cccc([N+](=O)[O-])c2)s1	ELG1 DNA repair inconclusive, VP16 counter inconclusive, p53 reactivation inconclusive, RORg inh 13µM
CN1CCN(C(=O)c2cnn3c(C(F)(F)F)cc(-c4ccc5c(c4)OCO5)nc23)CC1	ELG1 DNA repair 5.8µM
Cc1ccccc1Nc1nc(N)nc(COC(=O)c2ccccc2)n1	ELG1 DNA repair inconclusive, BRCA1 expr act 14.1µM, p53 reactivation inconclusive
COc1ccc(-c2nn(-c3ccccc3)cc2C(=O)NC(=S)NNC(=O)c2ccncc2)cc1	ELG1 DNA repair inconclusive, RORg inh 6.31µM
CN1CCCN([C@@H](c2ccccc2)c2ccc(Cl)cc2)CC1	none (no result: ELG1 DNA repair, BRCA1 expr act, p53 reactivation, Giardia killer)
O=C(Oc1ccc(-c2ccccc2)cc1)N1CCCCC1	BRCA1 expr act 7.08µM (no result: ELG1 DNA repair, p53 reactivation)
CCCc1cc(NCc2ccccn2)n2nc(C)c(-c3ccccc3)c2n1	ELG1 DNA repair 20.6µM, VP16 counter 0.562µM, RORg inh 0.0891µM
CC(=O)OCC(NC(=O)C(C)NC(=O)OC(C)(C)C)C1OC(n2cc(C)c(=O)[nH]c2=O)C(OC(C)=O)C1OC(C)=O (stereo not drawn)	none (no result: ELG1 DNA repair, BRCA1 expr act, p53 reactivation)
COc1ccc(NC(=O)Nc2ccc(OC)cc2)cc1	ELG1 DNA repair inconclusive, VP16 counter inconclusive
O=C(Nc1cccc(-c2csc(Nc3ccc(Cl)cc3)n2)c1)c1ccccc1	ELG1 DNA repair inconclusive, p53 reactivation inconclusive
O=[N+]([O-])c1c(Nc2ccccc2O)ccc2nonc12	none
CC1Cc2nc(SCC(=O)N3CCCc4ccccc43)n(C)c(=O)c2S1 (stereo not drawn)	ELG1 DNA repair 23µM, RORg inh inconclusive
COc1ccc(-c2onc(C)c2-c2cnn(-c3ccccc3)c2)c(O)c1	ELG1 DNA repair inconclusive
CCOc1ccc(NC(=O)NCc2ccc3c(c2)OCO3)cc1	none
COc1ccc(Cl)cc1NC(=O)CCCN1C(=O)CCC1=O	none
CC(=O)c1c(N2CCN(Cc3ccccc3)CC2)nc(=S)n(-c2ccccc2)c1C	none
S=C1NC2(CCCC2)Nc2ccccc21	VP16 counter inconclusive, RORg inh 0.35µM
COc1cc(OC)cc(-c2nnc(Nc3nc4c(F)cccc4s3)o2)c1	VP16 counter 1.58µM, RORg inh 0.708µM
COC(=O)Nc1ccc(S(=O)(=O)N2CCCc3ccccc32)cc1	none
O=C(/C=C/c1cccs1)Nc1scc(-c2ccccc2)c1C(=O)O	ELG1 DNA repair inconclusive, BRCA1 expr act inconclusive, VP16 counter 13µM, RORg inh 10µM, Giardia killer inconclusive
CC1Cc2ccccc2N1C(=S)NC(=O)c1ccc(Cl)cc1Cl (stereo not drawn)	VP16 counter 0.71µM, RORg inh 0.35µM
